# Reference: the supplement of paper PMC10681739
# How the values were obtained:
# ETS1 [1] = target: T1, ETS1 (UniProt P14921); experiment: ETS1 binding intensity (PBM fluorescence), ETS1 alone (arbitrary fluorescence units); higher = stronger binding; conditions: ETS1 concentration 1 nM; RUNX1 concentration 0 nM
# T1 sequence: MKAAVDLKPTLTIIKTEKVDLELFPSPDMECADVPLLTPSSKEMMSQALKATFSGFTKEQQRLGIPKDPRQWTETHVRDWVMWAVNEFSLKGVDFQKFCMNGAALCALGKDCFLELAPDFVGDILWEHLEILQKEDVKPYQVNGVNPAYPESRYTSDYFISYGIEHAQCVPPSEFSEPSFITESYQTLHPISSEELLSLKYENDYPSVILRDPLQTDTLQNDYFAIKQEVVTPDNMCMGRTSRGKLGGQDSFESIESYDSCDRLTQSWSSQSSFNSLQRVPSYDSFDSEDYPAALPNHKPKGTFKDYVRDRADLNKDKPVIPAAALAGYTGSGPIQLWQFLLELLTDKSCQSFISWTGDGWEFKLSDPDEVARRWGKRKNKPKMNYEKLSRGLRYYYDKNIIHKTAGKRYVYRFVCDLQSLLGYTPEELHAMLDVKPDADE
# ETS1 [2] = target: T1, ETS1; experiment: ETS1 binding intensity (PBM fluorescence) in presence of RUNX1, normalised to ETS1-only experiment (arbitrary fluorescence units); higher = stronger binding; conditions: ETS1 concentration 1 nM; RUNX1 concentration 25 nM
Sequence,ETS1 binding intensity (ETS1 [1]),ETS1 binding intensity (ETS1 [2])
CTTGCTTGAGTCACAGGAAACCACTCAGAGGCTAAC,2600,2860
CCTCCTGGGAACTTCCTGCGGGGGCCGAAGCTGAAG,640,660
CCGAGACACATGGGATGTGGGCGGGAGGAGGAATTG,715,941
ATGACTCATTTCCTCACTCTCTACTCCCACAGAACC,606,464
ATGTAAACAAGGATGTGAGTTCTGCGGCCACACTCT,448,763
TAGCCATCGTGCAAAGGATGTGGTGAAGTCAGTCAG,942,2620
CTGGAAACCATTTCCTTTGTGGCCATGAAACAATGG,594,601
AGAAACGTCAATTTCCTGGCCACAGAATCCACTGCC,608,501
CCTCCTCTTCCTCCCCACTCTGCACATGCGGCTGGG,520,344
TGAGTCATTTCCTGGGTGGGGGCCACAAGACCAGGT,540,553
GCCTGAAGCAGAGGATGTGGCTTCTGGCCCTCCCCT,1460,1800
AGCCAGGAAATCCGCACCTACACAGCCCAACCACAG,582,435
CCTCTCAACAGCATTTCCTGGTGGTCAGATATCTGA,580,587
GAACTGAAGAAGGCAGGAAGCCACAGGCTCCTGGGT,1730,2280
